Results reported in paper PMC8384837, “Expanding the binding specificity for RNA recognition by a PUF domain”.
Numbering of substitutions follows the chain as printed.

Tests used:
Test in all cases: yeast three-hybrid, YBZ-1, SC-Leu-His + 0.5 mM 3-AT, 4 days
Conditions in all cases: tags: N-Gal4 AD-HA kept; label: inside an RPR1-promoter hybrid RNA with tandem MS2 sites; ssRNA
PUM1 PUF domain R8-RRG = PUM1 PUF domain R8-RRG (Homo sapiens, UniProt Q14671 828-1176, N1122R;Y1123R;Q1126G)
In short: (§1)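 Matching RNA elements and Pumilio-1 PUF domain libraries, randomized at the three base-contacting residues of every repeat, were co-expressed from a centromeric plasmid in strain YBZ-1 (LexA–MS2 coat fusion, HIS3 reporter). The repeat regions were PCR-amplified and Illumina-sequenced from cells grown four days on SC-Leu (input) or SC-Leu-His + 0.5 mM 3-AT (selection). The interaction score is the log change in variant frequency from input to selection. It is computed in log2, with a pseudocount of 1 for absent variants.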

PUM1 PUF domain R8-NWK = PUM1 PUF domain R8-NWK (Homo sapiens, UniProt Q14671 828-1176, Y1123W;Q1126K)
In short: as §1

PUM1 PUF domain R7-RPC = PUM1 PUF domain R7-RPC (Homo sapiens, UniProt Q14671 828-1176, S1079R;N1080P;E1083C)
In short: as §1

PUM1 PUF domain R7-RGH = PUM1 PUF domain R7-RGH (Homo sapiens, UniProt Q14671 828-1176, S1079R;N1080G;E1083H)
In short: as §1

PUM1 PUF domain R3-SSK = PUM1 PUF domain R3-SSK (Homo sapiens, UniProt Q14671 828-1176, C935S;R936S;Q939K)
In short: as §1

PUM1 PUF domain R6-FWR = target: T1, PUM1 PUF domain R6-FWR (Homo sapiens, UniProt Q14671 828-1176, N1043F;Y1044W;Q1047R)
T1 sequence: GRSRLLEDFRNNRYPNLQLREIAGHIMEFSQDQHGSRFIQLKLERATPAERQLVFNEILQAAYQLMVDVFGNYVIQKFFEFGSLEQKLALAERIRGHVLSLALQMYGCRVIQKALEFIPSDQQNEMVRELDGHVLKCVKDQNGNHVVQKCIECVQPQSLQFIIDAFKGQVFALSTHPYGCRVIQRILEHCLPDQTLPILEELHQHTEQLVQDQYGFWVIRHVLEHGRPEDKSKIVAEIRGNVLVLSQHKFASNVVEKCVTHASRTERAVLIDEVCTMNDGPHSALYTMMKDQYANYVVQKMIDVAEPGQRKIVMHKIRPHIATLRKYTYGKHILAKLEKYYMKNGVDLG
In short: as §1

PUM1 PUF domain R5-QNS = PUM1 PUF domain R5-QNS (Homo sapiens, UniProt Q14671 828-1176, C1007Q;R1008N;Q1011S)
In short: as §1

PUM1 PUF domain R6-HYR = target: T2, PUM1 PUF domain R6-HYR (Homo sapiens, UniProt Q14671 828-1176, N1043H;Q1047R)
T2 sequence: T1 sequence with F216H, W217Y
In short: as §1

PUM1 PUF domain R3-TRL = PUM1 PUF domain R3-TRL (Homo sapiens, UniProt Q14671 828-1176, C935T;Q939L)
In short: as §1

PUM1 PUF domain R1-RVI = PUM1 PUF domain R1-RVI (Homo sapiens, UniProt Q14671 828-1176, S863R;R864V;Q867I)
In short: as §1

GGCUAGAACUAGUGGAUCCCCCGGCGCCCGGCGGCUCGAGCCCGGGUAAGCGUAAAUAGUCUGCAUGCCGCCGGGCGCCAUGCCUGCAGGUCGACUCUAGAAAACAUG
binding signal (PUM1 PUF domain R8-RRG): 2.76 log2 enrichment (interaction score) | binding signal (PUM1 PUF domain R8-NWK): 4.45 log2 enrichment (interaction score)

GGCUAGAACUAGUGGAUCCCCCGGCGCCCGGCGGCUCGAGCCCGGGUAAGUUUAAAUAGUCUGCAUGCCGCCGGGCGCCAUGCCUGCAGGUCGACUCUAGAAAACAUG
binding signal (PUM1 PUF domain R7-RPC): 3.97 log2 enrichment (interaction score) | binding signal (PUM1 PUF domain R7-RGH): 3.07 log2 enrichment (interaction score)

GGCUAGAACUAGUGGAUCCCCCGGCGCCCGGCGGCUCGAGCCCGGGUAAGUGUAAGUAGUCUGCAUGCCGCCGGGCGCCAUGCCUGCAGGUCGACUCUAGAAAACAUG
binding signal (PUM1 PUF domain R3-SSK): 2.38 log2 enrichment (interaction score)

GGCUAGAACUAGUGGAUCCCCCGGCGCCCGGCGGCUCGAGCCCGGGUAAGUCUAAAUAGUCUGCAUGCCGCCGGGCGCCAUGCCUGCAGGUCGACUCUAGAAAACAUG
binding signal (PUM1 PUF domain R7-RPC): 0.8 log2 enrichment (interaction score) | binding signal (PUM1 PUF domain R7-RGH): 1.99 log2 enrichment (interaction score)

GGCUAGAACUAGUGGAUCCCCCGGCGCCCGGCGGCUCGAGCCCGGGUAAGUGAAAAUAGUCUGCAUGCCGCCGGGCGCCAUGCCUGCAGGUCGACUCUAGAAAACAUG
binding signal (PUM1 PUF domain R6-FWR): 4.17 log2 enrichment (interaction score)

GGCUAGAACUAGUGGAUCCCCCGGCGCCCGGCGGCUCGAGCCCGGGUAAGUGUUAAUAGUCUGCAUGCCGCCGGGCGCCAUGCCUGCAGGUCGACUCUAGAAAACAUG
binding signal (PUM1 PUF domain R5-QNS): 3.13 log2 enrichment (interaction score)

GGCUAGAACUAGUGGAUCCCCCGGCGCCCGGCGGCUCGAGCCCGGGUAAGUGUAAAUAGUCUGCAUGCCGCCGGGCGCCAUGCCUGCAGGUCGACUCUAGAAAACAUG
binding signal (PUM1 PUF domain R6-HYR): 5.76 log2 enrichment (interaction score) | binding signal (PUM1 PUF domain R6-FWR): 5.25 log2 enrichment (interaction score) | binding signal (PUM1 PUF domain R8-RRG): 1.3 log2 enrichment (interaction score) | binding signal (PUM1 PUF domain R3-TRL): 2.97 log2 enrichment (interaction score)

GGCUAGAACUAGUGGAUCCCCCGGCGCCCGGCGGCUCGAGCCCGGGUAAGUGUAAUUAGUCUGCAUGCCGCCGGGCGCCAUGCCUGCAGGUCGACUCUAGAAAACAUG
binding signal (PUM1 PUF domain R3-SSK): 2.9 log2 enrichment (interaction score) | binding signal (PUM1 PUF domain R3-TRL): 0.95 log2 enrichment (interaction score)

GGCUAGAACUAGUGGAUCCCCCGGCGCCCGGCGGCUCGAGCCCGGGUAAGUGUAAAUCGUCUGCAUGCCGCCGGGCGCCAUGCCUGCAGGUCGACUCUAGAAAACAUG
binding signal (PUM1 PUF domain R1-RVI): 2.84 log2 enrichment (interaction score)

GGCUAGAACUAGUGGAUCCCCCGGCGCCCGGCGGCUCGAGCCCGGGUAAGUGUAAAUUGUCUGCAUGCCGCCGGGCGCCAUGCCUGCAGGUCGACUCUAGAAAACAUG
binding signal (PUM1 PUF domain R1-RVI): 2.56 log2 enrichment (interaction score)
